# Screening data as filed in PubChem BioAssay.
# Rango complex inh = inhibitors of Rango-importin beta complex formation. Q14974. Rango CFP/YFP FRET sensor + importin beta, 45 min. Potency, µM (top dose mostly 92.2 µM), without a hit: at the top dose inhibition of complex formation. hit rate 0.031% among 340,000. AID 540263;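 note: 0% = DMSO wells and 100% = buffer wells lacking importin beta; nearly all actives have a fitted effect of over 15% in size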
#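 FRET biosensor Rango (snurportin 1 IBB between N-terminal EYFP and C-terminal Cerulean), 50 nM in PBS/1 mM DTT/0.02% Tween-20/0.1% BSA, preincubated 5 min RT with compound; 0.125 microM importin beta added, 45 min RT, CFP/YFP FRET ratio read.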
# TDP1 inh = inhibitors of human tyrosyl-DNA phosphodiesterase TDP1; recombinant TDP1, AlphaScreen DNA substrate cleavage; Potency, µM (doses to about 130 µM), without a hit: top-dose activity change, negative = inhibition, actives largely listed as inhibitors; hit rate 0.28% among 350,000; AID 485290; active = well fitted curve in the direction sought with a large enough effect; inconclusive = small, poorly fitted or top-dose-only effect, or another doubt; inactive = no such curve, though single readings can be large; an effect the other way counts as inactive or inconclusive; note: % is set by controls: 0 for no effect and ±100 for the full control effect; nearly all actives have a fitted effect of over 40% in size
#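 Compounds were preincubated with Tdp1 (1 nM final) for 15 min at room temperature before substrate (15 nM final) started a 5 min reaction; beads (10 ug/ml final) were then added for 10 min before AlphaScreen detection.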
# ClpP mod = qHTS Assay for Activators of ClpP; ATP-dependent Clp protease proteolytic subunit (Bacillus subtilis (strain 168)), P80244; purified B. subtilis ClpP, FRET peptide cleavage, 20 min; Potency, µM (highest dose often 57.5 µM), for the others: top-dose activity change, negative = active; hit rate 1.9% among 340,000; AID 651965, 2013; active = well fitted falling curve with a large enough effect; inconclusive = small, poorly fitted or top-dose-only effect; inactive = no such curve, though single readings can be large or run the other way; note: the source files actives as falling curves though it sought activators and does not explain the sign; nearly all actives have a fitted effect of over 65% in size
#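 ClpP 10 microg/mL final, pH 8 Tris/KCl buffer with BSA, glycerol, Tween-20; compound pinned in; FRET-FV substrate; RT 20 min; Ex320/Em430; ΔFRET vs ADEP 5.8 microM, DMSO, no enzyme.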
# Rango release inh = inhibition of RanGTP-driven Rango-importin beta dissociation; Biochemical FRET Rango-importin beta, RanGTP-induced dissociation; Potency, µM (doses to about 46.1 µM), for the others: at the highest dose activity change, negative = inhibition; hit rate 0.071% among 340,000; note: % of control where 0% means no effect; nearly all actives have a fitted effect of over 45% in size
#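 Rango FRET biosensor (snurportin-1 IBB flanked by N-terminal EYFP and C-terminal CFP10) at 0.1 uM, with 0.25 uM importin beta in PBS, 1mM DTT, 0.02% Tween-20, 0.1% BSA. 0.6 uM Ran, 2mM GTP and 0.2 uM RCC1 were then added for 45 min at room temperature. Inhibition read as loss of FRET rise.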
# PTAP TSG101 blk = blocks PTAP/TSG101 interaction to inhibit HIV-1 budding. Q99816. Fluorescence polarization, FITC-PTAP peptide / Tsg101 binding. Potency, µM (highest dose often 115 µM), for inactives: at the highest dose activity change, negative = inhibition, hits mostly inhibitors. 340,000 tested, under 10 active; active = well fitted inhibition curve with a large enough effect in the main read-out, with a control signal flat, not every such curve was filed as active; inconclusive = small, poorly fitted or top-dose-only effect, or effect the other way, or a change in a side signal; inactive = no such curve, though single readings can be large or run the other way; note: % of control where 0% means no effect
#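 Compounds were pin-transferred onto Tsg101 binding domain (10 uM final) in HEPES pH 7.5 buffer, then FITC-PTAP peptide was added at 50 nM final. After 20 min at RT, polarization reported peptide displacement across a qHTS concentration series.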
# ALOX12 inh = inhibitors of human 12S-lipoxygenase ALOX12; hit rate 1.1% among 580,000; purified 12hLO, xylenol orange hydroperoxide absorbance; Potency, µM (highest dose often 108 µM), for inactives: at the top dose activity change, negative = inhibition, actives largely listed as inhibitors; AID 1671190; P18054; active = well fitted curve in the direction sought with a large enough effect; inconclusive = small, poorly fitted or top-dose-only effect, or another doubt; inactive = no such curve, though single readings can be large; an effect the other way counts as inactive or inconclusive; note: % is set by controls: 0 for no effect and ±100 for the full control effect
#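 Hydroperoxide product was detected by ferrous iron/xylenol orange as the 573 to 405 nm absorbance ratio. Arachidonic acid at 40 uM (final) was turned over for 30 min at room temperature by 150 nM human 12hLO, pH 7.0 Hepes buffer, after 15 min compound preincubation.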
# Active calls of the source: *; u = inconclusive; x = no result given; ! = repeats disagree; [ ] = remark or other dose. The list is not random: actives were taken first. Their share in the collection is about 2.4%. Unless noted, calls come from the whole dose curve. Potency is the fitted concentration of half-maximal effect.
SMILES,Rango complex inh,TDP1 inh,ClpP mod,Rango release inh,PTAP TSG101 blk,ALOX12 inh
Cc1ccsc1C(=O)C1CCCN(Cc2ccc(C#CC(C)(C)O)cc2)C1 (stereo not drawn),x,x,x,x,x,0%
N[C@H](C(=O)O)[C@H](OCc1ccccc1)C(=O)O,x,8%[56.1 µM],x,x,x,10%
COCCNC(=O)[C@@H]1C[C@H](Oc2cccnc2)CN1C(=O)CCc1c[nH]c2ccccc12,x,x,x,x,x,9%
Cc1ccc(S(=O)(=O)Nc2ccc3c(c2)CN(CCc2ccc(F)cc2)C(=O)C(C)O3)cc1F (stereo not drawn),x,x,x,x,x,28µM*
COc1ccccc1CC(=O)Nc1cc2oc3ccccc3c2cc1OC,3%,2%,32µM*,3%,-3%,-2%
NS(=O)(=O)c1ccc(N/N=C/c2ccc(-c3ccccc3)cc2)c([N+](=O)[O-])c1,x,x,x,x,x,-44%
Cc1cc(C(c2ccc(C)o2)c2ccc(C)o2)c(O)c([N+](=O)[O-])c1,-3%,11%,2%,-1%,-3%,35µM*
CC(C)C(C(=O)O)N1C(=O)/C(=C/C=C/c2ccco2)SC1=S (stereo not drawn),u,u,-3%,0.0052µM*,12%,x
O=C(O)/C(=C\c1cccc(O)c1)c1ccc(S(=O)(=O)N2CCCC2)s1,-3%,x,0%,-19%,-1%,392%
COc1ccc2c3c([nH]c2c1)[C@@H](CO)N(Cc1ccccc1Cl)CC31CN(C(=O)C2CC2)C1,x,x,x,x,x,16µM*
CS(=O)(=O)Nc1cccc(-c2ccc3ncnc(Nc4ccc(F)cc4)c3c2)c1,x,10%[56.1 µM],x,x,x,18µM*
Cc1cccc(N(C(=O)CCC(=O)Nc2cc(C)on2)C(C(=O)NC2CCCC2)c2ccc(C)o2)c1 (stereo not drawn),0%,5%,-3%,25%,-9%,-23%
CCn1c(CCCOc2ccc(Cl)cc2C)n[nH]c1=S,x,x,x,x,x,18µM*
O=C(Cc1ccc([N+](=O)[O-])cc1)NCc1ccccc1Cl,-1%,0%,11µM*,17%,-4%,-12%
COC[C@@H]1CCCN1Cc1cc2ccc(C)cc2nc1-c1ccc(OC)cc1,x,x,x,x,x,26%
C[N+](C)(C)c1ccc(/C=N/N=C/c2ccccc2)cc1,x,x,x,x,x,11µM*
CCOC(=O)Cn1c(-c2ccc(Cl)nc2)nc2ccccc21,-4%,4%,10µM*,15%,-2%,5%
COc1ccc(NC2=CC(c3ccc(OC)cc3)N(c3ccc(OC)cc3)C2=O)cc1 (stereo not drawn),-4%,5%,-10%,1%,-2%,-28%
CCOC(=O)c1cnc(SC)nc1Sc1ccccc1Cl,-1%,-8%,1%,2%,0%,16%
CCc1ccc(N(CC(=O)NC2CCCCC2)C(=O)CCC(=O)Nc2ccccn2)cc1,-1%,3%,16µM*,-4%,1%,-16%
O=[N+]([O-])c1cccc(NN=Nc2ccccc2)c1,-4%,x,-1%,-9%,-6%,16µM*
O=C1c2ccccc2NC2(CCCC2)N1O,-1%,2%,-2%,10%,5%,u
CCOC(=O)CNC(=O)c1cc(-c2ccc[nH]2)n[nH]1,x,x,x,x,x,61%
O=C(NC1(O)C(=O)c2ccccc2C1=O)c1ccccc1,-1%,-2%,-1%,-2%,0%,32µM*
Clc1ccc2c(c1)C(C1=NCCN1)c1ccccc1CS2 (stereo not drawn),3%,2%,-4%,-1%,0%,-10%
Cc1ccc(-c2cn(-c3ccccc3)c(=S)[nH]2)cc1C,3%,x,x,0%,-7%,35µM*
NC(=O)COc1ccc(NC(=O)OCc2ccccc2)cc1,0%,5%,32µM*,13%,10%,22%
COc1cc(NC(=O)c2ccc(-c3nc(CSc4ccccc4)c(C)o3)cc2)cc(OC)c1,x,0%,14µM*,x,x,-20%
CC(C)CCNC(=O)c1cn(CC(C)C)c(=O)c2c1c1ccccc1n2C,4%,x,u,7%,-3%,0%
